Sampled rows, rich in hits. Any-hit rate of the full collection: about 3.3%.
VACV Venus inh: inhibitors of vaccinia virus (Venus reporter). Vaccinia virus Venus reporter expression, fluorescence. Potency, µM (top dose mostly 36.5 µM), hits mostly inhibitors. actives 0.46% (n = 330,000); calls by dose curve; tested in A549 cells; further: nearly all actives have a fitted effect of over 30% in size
HCV inhibitor: HCV inhibition. Huh7.5.1 HCVcc-Cre infection, luciferase reporter, 44 h. Potency, µM (series often up to 41.8 µM), hits mostly inhibitors. actives 3.4% (n = 340,000). AID 651820; active means well fitted inhibition curve with a large enough effect; inconclusive means small, poorly fitted or top-dose-only effect, or another doubt; inactive means no such curve, though single readings can be large or run the other way
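After 44 h co-culture of compound, cells and HCVcc-Cre (~0.5 moi), substrate is added for 15 min at room temperature and luciferase measured over 15 sec. Cells were seeded at 1,000/well and pre-cultured 4 h.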
VACV mCherry inh: inhibitors of vaccinia virus infection (mCherry reporter signal); Vaccinia virus mCherry reporter infection, fluorescence; Potency, µM (highest dose often 36.5 µM), usual class: inhibitors; actives 0.63% (n = 310,000); AID 720579; calls by dose curve; tested in A549 cells; further: nearly all actives have a fitted effect of over 35% in size
Numbers stand for hits; – = inactive; ? = inconclusive; · = no result shown; ! = not active in a repeat; [ ] = remark or other dose.

SMILES	VACV Venus inh	HCV inhibitor	VACV mCherry inh
COCCN1CCN(C(=O)c2cnn(-c3nccc(-c4ccco4)n3)c2C(C)C)CC1	–	·	–
Cc1cccc(Nc2nc3c(S(=O)(=O)c4ccc(Br)cc4)nnn3c3ccsc23)c1C	–	·	–
CNCC(O)Cn1c2c(c3ccccc31)CCCC2 (stereo not drawn)	·	10µM	·
COc1cccc(CC2(CO)CCCN(Cc3ccc(C)s3)C2)c1 (stereo not drawn)	–	–	–
CCn1c2ccccc2c2cc(NC(=O)COC(=O)c3ccccc3F)ccc21	?	?	10µM
N#C/C(=C\C=C\c1ccccc1[N+](=O)[O-])c1nc(-c2ccc3c(c2)OCO3)cs1	–	11µM	–
CCOC(=O)CSc1nnc2n1C(C)(C)Cc1ccccc1-2	·	–	·
CC1Cc2cc(S(=O)(=O)N3CCC(C(=O)N(C)Cc4ccccc4)CC3)ccc2N1C(=O)C1CC1 (stereo not drawn)	·	5.62µM	·
COc1ccc(-c2nc3ccc(NC(C)=O)cc3c(=O)n2Cc2cccc(Cl)c2)cc1COc1ccc(NC(C)=O)cc1	–	·	–
Cc1onc(-c2c(Cl)cccc2Cl)c1C(=O)N[C@@H]1C(=O)N2[C@@H]1SC(C)(C)[C@@H]2C(=O)O	–	0.5µM!	–
CCCCOc1ccccc1NC(=O)Cn1c(-c2nonc2N)nc2ccccc21	?	?	4µM
COc1ccc(N=c2nc(-c3ccc(C)cc3)n(-c3ccccc3)s2)cc1	?	·	–
CC(=O)c1c[nH]c(C(=O)NCC2CCCO2)c1 (stereo not drawn)	·	–	·
Cc1[nH]c2ccc(C(=O)N3CCN(c4ccccc4F)CC3)cc2c1C	–	·	–
COc1cc2c(cc1NC(=O)CN1CCN(S(=O)(=O)c3ccccc3F)CC1)oc1ccccc12	–	–	–
CCc1ccc(NC(=O)N(Cc2c[nH]c3ccccc23)C2CCCCC2)cc1	–	·	–
Cc1ccc(Cl)cc1NC(=O)c1cc(S(=O)(=O)N2CCOCC2)cn1C	–	–	–
CCOC(=O)C1=C(C)NC(C)=C(C(=O)OCC)C1C(=O)OCC(=O)NCc1ccc(F)cc1	·	3.55µM	·
CCCN(CC(=O)Nc1ccccc1C)C(=O)c1cc2ccccc2oc1=O	–	·	–
Cc1nn(-c2cc(N3CCCCC3)ccc2N)c(=O)c2ccccc12	–	–	–
CCOC(=O)C(C)C(C)=O (stereo not drawn)	?	–	0.32µM
COC(=O)C1=C(c2cc3ccccc3s2)C[C@@H]2CC[C@H]1N2C(=O)NCC1CC1	–	?	–
COc1ccccc1NC(=O)CCCOc1cc(=O)n(C)c2ccccc12	–	·	–
Cc1ccc2c(c1)c1c(n2CC(O)CN2CCCCCC2)CCCC1 (stereo not drawn)	–	10µM	–
COc1cc(C)c(CN2C[C@H](Sc3nc4ccccc4[nH]3)C[C@H]2C(=O)N(C)C)cc1C	–	·	–
SMILES	VACV Venus inh	HCV inhibitor	VACV mCherry inh
COc1ccc(NS(=O)(=O)c2ccc(N3CCCC3=O)cc2)cn1	–	?	–
NC(=O)c1cccc2cc3ccccc3cc12	–	11µM	–
COC(=O)c1ccccc1NN=Nc1ccccc1[N+](=O)[O-]	–	·	–
CN(c1ccccc1)S(=O)(=O)c1ccc(Cl)c(C(=O)Nc2ccccc2N2CCOCC2)c1	–	11.2µM	–
OC(CCN1CCCCC1)(c1ccccc1)c1ccccc1	–	–[8.37 µM]	–
O=C1Nc2cc(C(=O)N3CCc4ccccc4C3)ccc2S/C1=C\c1ccccc1	–	–	–
Nc1[nH]c(=S)[nH]c(=O)c1N=O	–	·	–
N#Cc1ccccc1CSc1nnc2ccc3ccccc3n12	–	·	–
COc1ccccc1N1CCN(C(=O)CSc2nnc3n2C(C)(C)Cc2ccccc2-3)CC1	?	6.3µM	–
O=C(COC(=O)c1cc(-c2cccc(Br)c2)nc2ccccc12)NCC1CCCO1 (stereo not drawn)	–	–	–
O=C(Cc1ccc(F)cc1)NO	–	·	–
COc1ccc(C(=O)N2CCC2(C)C(=O)NC(C)C)cc1 (stereo not drawn)	–	·	–
COC(=O)C1=C(c2cc3ccccc3s2)C[C@@H]2CC[C@H]1N2C(=O)NCc1ccc(C(F)(F)F)cc1	?	11µM	–
CCN1CCN(C(=O)c2cc3ccc(OC)cc3[nH]2)CC1	·	–	·
O=C(COc1ccc(Br)cc1)N1CCN(c2ccc([N+](=O)[O-])c(N3CCCCC3)c2)CC1	–	?	–
CCc1ccc(-n2c(=O)c3c4c(sc3n(CC(=O)c3ccc(Cl)cc3)c2=O)CCC4)cc1	–	·	–
CC(C)NC(=S)N1CCCN(c2ncccc2[N+](=O)[O-])CC1	·	–	·
COc1ccc(-c2cc(CNC(C)=O)on2)cc1	–	–	·
Cc1ccc(C)c(-n2c(CCC(=O)O)ccc2-c2ccc(Cl)cc2)c1	–	·	–
O=C(OCC(=O)N1CCCc2ccccc21)c1cnc(Cl)c(Cl)c1	·	5.01µM	·
Cc1cc(N(C)C)c(C)cc1/C=C/c1ccnc2ccccc12	–	·	–
CN1/C(=C\C(=O)Nc2ccc(F)cc2)C(C)(C)c2ccccc21	–	–	–
CN1/C(=C\C(=O)Nc2cccc(Cl)c2)C(C)(C)c2ccccc21	–	31.6µM	–
O=C(/C=C/c1ccc(Cl)cc1)N1CCN(c2ccc([N+](=O)[O-])c(N3CCOCC3)c2)CC1	–	7.9µM	–
O=C(NCc1ccccc1)c1c(Cl)nc(Cl)c(Cl)c1Cl	?	12.6µM	–
SMILES	VACV Venus inh	HCV inhibitor	VACV mCherry inh
CCC(NC(=O)Nc1nnc(C(F)(F)F)s1)(C(F)(F)F)C(F)(F)F	2µM	4.47µM	3.55µM
O=C(NCc1ccccc1)/C(=C/c1ccc(OC(F)F)cc1)c1ccccc1	?	22µM	–
CCn1c2ccccc2c2cc(NC(=O)COC(=O)c3cc(S(N)(=O)=O)c(Cl)cc3Cl)ccc21	?	?	11µM
COC(=O)C1=C(c2ccc(F)cc2OCc2ccccc2)C[C@@H]2CC[C@H]1N2C(=O)NC1CCN(Cc2ccccc2)CC1	?	?	–
COc1ccc(S(=O)(=O)NCC2CCCO2)c(Cl)c1Cl (stereo not drawn)	–	–	–
CCOc1cccc(C2C=C(c3ccc4c(c3)OCO4)NC(c3ccc(F)cc3)N2)c1O (stereo not drawn)	–	·	–
O=C(Cn1c(SCC(=O)Nc2ccc(F)cc2)nc2ccccc21)NCc1ccc(Cl)cc1	–	·	?
Cc1csc(C)[n+]1CCC1CCCCC1	?	·	–
CCC(=O)Nc1nonc1-c1nc2ccccc2n1Cc1ccccc1	–	–	–
Fc1ccc(C2CCNCC2COc2ccc3c(c2)OCO3)cc1 (stereo not drawn)	–	14µM	?
O=C(CCc1c[nH]c2ccccc12)N1CCC(n2c(C3CCCO3)nc3cc(C(F)(F)F)ccc32)CC1 (stereo not drawn)	–	·	–
Cc1ccnc(NC(=O)C2CCN(S(=O)(=O)c3ccc4c(c3)CC(C)N4C(=O)C3CCC3)CC2)c1 (stereo not drawn)	–	?	–
COC(=O)c1c(-c2cccs2)csc1NC(=O)COc1ccccc1	–	·	–
O=C(COc1ccccc1)N1CCN(c2ccc([N+](=O)[O-])c(N3CCCCC3)c2)CC1	–	7.1µM	–
O=C(CC[C@H]1O[C@@H](n2cnc3c(NC(=O)c4ccccc4)ncnc32)[C@H](O)[C@@H]1O)N[C@@H](CO)Cc1c[nH]c2ccccc12	–	·	–
Cc1nc(Cl)c(C(=O)NCc2ccccc2)c(C)c1Cl	–	–	–
COc1ccc(C2=CC(c3ccc(OC)c(OC)c3)c3c(c4ccccc4oc3=O)O2)cc1OC (stereo not drawn)	–	10µM	–
CC(C)CCNC(=O)C1CCN(S(=O)(=O)c2ccc3c(c2)CC(C)N3C(=O)C2CCC2)CC1 (stereo not drawn)	–	–	–

Source: PubChem (National Center for Advancing Translational Sciences (NCATS))
